# The source made the active and inactive calls. Rule for the calls: active = hit-call score of the fitted dose curve at least 0.9, where 1 is the maximum; inactive = score below 0.9.
# Molecular target: Retinoic acid receptor alpha (Homo sapiens) (UniProt P10276)
# Experiment: ATG_DR5_RAR_CIS: Attagene CIS-FACTORIAL HepG2 Assay for human Retinoic Acid Receptor Alpha (RARE), DR5 submotif (AID 2282934);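 for AC50: reporter responds to endogenous RAR alpha beta and gamma in HepG2 not RARA alone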
# Details: HepG2 Attagene cis-factorial RARE DR5 reporter, mRNA; actives raise or lower the signal
# Protocol: ATG_CIS is a cell-based, multiplexed-readout assay that uses HepG2, a human liver cell line, with measurements taken at 24 hours after chemical dosing in a 24-well plate.ATG_DR5_RAR_CIS is one of 52 assay component(s) measured or calculated from the ATG_CIS assay. It is designed to make measurements of mRNA induction, a form of inducible reporter, as detected with fluorescence intensity signals by Reverse transcription polymerase chain reaction (RT-PCR) and Capillary electrophoresis technology.Data from the assay component ATG_DR5_RAR_CIS was analyzed into 1 assay endpoint. This assay endpoint, ATG_DR5_CIS, was analyzed with bidirectional fitting relative to DMSO as the negative control and baseline of activity. Using a type of inducible reporter, measures of mRNA for gain or loss-of-signal activity can be used to understand the reporter gene at the transcription factor-level as they relate to the gene RARA and RARB and RARG. Furthermore, this assay endpoint can be referred to as a primary readout, because this assay has produced multiple assay endpoints where this one serves a reporter gene function. To generalize the intended target to other relatable targets, this assay endpoint is annotated to the nuclear receptor intended target family, where the subfamily is non-steroidal.
# Human liver HepG2 cells are transiently transfected with multiple reporter transcription units (MRTUs) in 6-well plates using FuGene 6 reagent (Roche; 3 ml FuGene/1 mg DNA). The MRTU constructs are regulated by a cis-regulating element (promoter). […] A major difference between the CIS and TRANS system is that in CIS activities of endogenous TFs are measured, whereas the TRANS assay evaluates changes in activities of exogenous, chimeric NR-Gal4 proteins. […] At the end of 24 hour incubation, total RNA was isolated using TriZol reagent (Invitrogen). The isolated RNA is then reverse-transcribed using oligo(dT) primer and Mo-MLV reverse transcriptase (Invitrogen) with DNAse I (Ambion) treatment for 30 min. The one-tenth of the produced cDNA was amplified by PCR using Taq DNA polymerase (Invitrogen) and two reporter sequence-specific primers. The PCR products were fluorescently labeled by primer extension with 6-arboxyfluorescein (6-FAM) 5'-labeled reporter sequence-specific primer (2 min at 95 C, 20 s at 68 C and 10 min at 72 C) and these products were digested with 5U of HpaI (New England Biolabs) for 2h at 37 C. The fragments were purified using Qiaquick PCR columns (Qiagen), analyzed on an ABI 3130xL genetic analyzer (Applied Biosystems) with peak positions identified by using a set of X-rhodamine (ROX)-labeled MapMarker1000 molecular weight standards (BioVentures). The raw capillary electrophoresis data was processed using Attagraph software (Attagene).
# Retinoic acid receptor alpha (Homo sapiens), sequence (P10276 whole entry, looked up): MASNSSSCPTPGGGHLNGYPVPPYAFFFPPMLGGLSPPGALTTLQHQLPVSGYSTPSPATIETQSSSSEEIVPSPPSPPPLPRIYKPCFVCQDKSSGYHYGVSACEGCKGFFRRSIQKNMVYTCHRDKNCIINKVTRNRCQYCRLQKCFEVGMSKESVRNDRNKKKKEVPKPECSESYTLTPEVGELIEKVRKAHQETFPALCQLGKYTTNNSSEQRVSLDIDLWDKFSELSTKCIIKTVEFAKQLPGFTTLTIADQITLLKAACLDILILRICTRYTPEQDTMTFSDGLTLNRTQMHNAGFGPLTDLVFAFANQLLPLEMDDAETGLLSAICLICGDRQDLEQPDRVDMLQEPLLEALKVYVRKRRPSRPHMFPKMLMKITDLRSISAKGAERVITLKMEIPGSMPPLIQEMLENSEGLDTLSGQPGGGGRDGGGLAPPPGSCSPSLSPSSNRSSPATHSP
Compound,outcome,AC50
O=C(O)CCN(C1(C(=O)NO)CCCC1)S(=O)(=O)c1ccc(Oc2ccc(F)cc2)cc1,inactive,–
CC1=CC(=O)CC(C)(C)C1,inactive,–
COC(=O)c1ccccc1O,inactive,–
Cn1cnc([N+](=O)[O-])c1Sc1ncnc2nc[nH]c12,inactive,–
Cc1ccc(C)c(O)c1,inactive,–
C=CCCCCCCCCC(=O)O,inactive,–
CCOc1cccc(-n2cc(C(=O)N3CCN(c4cc(C(=O)O)c5ccccc5c4)CC3)nc2-c2ccc(C)cc2)c1,–,26 µM (active)
CCCC(=O)OCC,inactive,–
CCCCCCCCO,–,25.3 µM (active)
CC[C@H]1CC[C@H](NCc2cc3c(cc2OC)[C@H]2C[C@H]2C(=O)N3C)[C@H](c2ccccc2)N1,inactive,–
CNS(=O)(=O)c1cc(C(=O)N2CCC(CCN3C4CCC3CC(n3c(C)nc5ccccc53)C4)(c3cccc(F)c3)CC2)c(Cl)cc1F (stereo not given),inactive,–
CCOC(=O)COc1ccc2c(c1)CC(NCC(O)c1cccc(Cl)c1)CC2 (stereo not given),inactive,–
CNCc1ccc(NC(=O)c2c[nH]c3c2C(=O)CCC3)cc1,inactive,–
C[C@](N)(Cc1ccc(O)c(O)c1)C(=O)O,inactive,–
CCOCCO,inactive,–
C1=CCCC=CCCC=CCC1,inactive,–
O=C(OC[C@H]1O[C@@H](OC(=O)c2cc(O)c(O)c(OC(=O)c3cc(O)c(O)c(O)c3)c2)[C@H](OC(=O)c2cc(O)c(O)c(OC(=O)c3cc(O)c(O)c(O)c3)c2)[C@@H](OC(=O)c2cc(O)c(O)c(OC(=O)c3cc(O)c(O)c(O)c3)c2)[C@@H]1OC(=O)c1cc(O)c(O)c(OC(=O)c2cc(O)c(O)c(O)c2)c1)c1cc(O)c(O)c(OC(=O)c2cc(O)c(O)c(O)c2)c1,inactive,–
O=C1OC(=O)C2C3C=CC(C3)C12 (stereo not given),inactive,–
O=c1[nH]c2ccc(S(=O)CCN3CCC(Cc4ccc(F)cc4)CC3)cc2o1 (stereo not given),inactive,–
Nc1cccc(N)c1,inactive,–

Compound,outcome,AC50
CC(C)CC(C)(O)C#CC(C)(O)CC(C)C (stereo not given),inactive,–
CC1(C)C(=O)N(Br)C(=O)N1Br,inactive,–
Clc1nc(Cl)c(Cl)c(Cl)c1Cl,inactive,–
CC(C)CCCCCCCOC(=O)CCCCC(=O)OCCCCCCCC(C)C,–,18 µM (active)
COc1ccc(-n2nc(C(F)F)cc2-c2ccc(S(C)=O)cc2)cc1 (stereo not given),inactive,–
CC(C)CCO,inactive,–
Cc1ccc(O)cc1,inactive,–
CC[C@H]1OC(=O)[C@H](C)[C@@H](O[C@H]2C[C@@](C)(OC)[C@@H](O)[C@H](C)O2)[C@H](C)[C@@H](O[C@@H]2O[C@H](C)C[C@H](N(C)C)[C@H]2O)[C@](C)(O)C[C@@H](C)C(=O)[C@H](C)[C@@H](O)[C@]1(C)O,inactive,–
O=C(CCCCCCCCc1cccnc1)N1CCC(C=C(c2ccccc2)c2ccccc2)CC1,–,1.66 µM (active)
O=P(OC(CCl)CCl)(OC(CCl)CCl)OC(CCl)CCl,inactive,–
CC(O)CN(CCN(CC(C)O)CC(C)O)CC(C)O (stereo not given),inactive,–
On1ccccc1=S,inactive,–
Cc1[nH]cnc1C[C@H]1CCc2c(C)c3ccccc3n2C1=O,inactive,–
CC(=O)OCCC(C)C,inactive,–
COCCOCCOCCOC,inactive,–
CCc1cc(SCc2sc(-c3ccc(C(F)(F)F)cc3)nc2CN2CCN(c3ccc(OC)cc3)CC2)ccc1OCC(=O)O,inactive,–
CC(=O)OC[C@H]1O[C@@](COC(C)=O)(O[C@H]2O[C@H](COC(C)=O)[C@@H](OC(C)=O)[C@H](OC(C)=O)[C@H]2OC(C)=O)[C@@H](OC(C)=O)[C@@H]1OC(C)=O,inactive,–
CC(C)(O)c1coc(S(=O)(=O)NC(=O)Nc2c3c(cc4c2CCC4)CCC3)c1,inactive,–
CC(C)=CCCC(C)CCO (stereo not given),inactive,–
COc1ccc(/C=C/S(=O)(=O)NC(=O)c2ccc(C)cc2Cl)cc1,inactive,–
